Inhibition data for 61 compounds are collected here from PubChem BioAssay AID1626 (SRMLSC, 2009).

The inhibition is the drop in the measured response relative to a control, in per cent.

The campaign covered roughly 220,000 compounds. About 2,000 (0.91%) were called active. Inconclusive results (about 2%) are left out. Only a sample is shown. Entries with a potency or affinity are not part of this list. Values without a mark were called inactive. No stated cut-off is given here; in the data, inconclusive means inhibition above about 80% without an active follow-up result; inactive means below that; test concentration not stated here.

This experiment can be described thus: M. tuberculosis H37Rv growth inhibitors, H37Rv strain (AID 1626).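 Further: bacteria incubated seven days before Alamar blue readout; 0% = bacteria only wells and 100% = bacteria with antibiotic wells.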 The note with it: stronger effect = higher value, concentration not given here.
Take `CN(C)C(/C=C/Nc1cccc([N+](=O)[O-])c1)=C(C#N)C#N`: the inhibition is -7.29%. As for `CCN(CC)c1nc(Oc2ccc(=O)[nH]n2)nc(N2CCOCC2)n1`, the figure is 0.81%. As to `Cc1ccccc1NC(=O)NC(C)(C)CC(C)(C)C`, the inhibition was -4.38%.

Consider `COc1cccc(C(C(=O)NC(C)(C)C)N(CC(C)C)C(=O)CCC(=O)Nc2cc(C)on2)c1OC` (stereo unspecified), for which the inhibition was -4.52%. On to `O=C(c1ccc(NC2=NC3CS(=O)(=O)CC3S2)cc1)N1CCN(C(=O)c2ccco2)CC1` (stereo unspecified), for which the inhibition is -2.98%.

In the case of `OCC1(Cc2cccc(C(F)(F)F)c2)CCN(Cc2cc(F)cc(F)c2)CC1`, the inhibition is 1.35%. With `Cc1ccc(-n2cc(CN3CCC(CO)(Cc4ccccc4)CC3)cn2)cc1`, the inhibition is 0.885%. As for `O=C(CCN1C(=O)c2ccccc2C1=O)C1=NN[C@@H]2C(=O)N(c3ccc4c(c3)OCO4)C(=O)[C@H]12`, the figure is -4.07%; as for `COc1ccc(CN(CC2CCCO2)C(=O)c2cc3sccc3n2C)c(OC)c1` (stereo unspecified), -12%; as for `CC1(C)Cc2c(sc3c2c(=O)n(-c2cccc(Cl)c2)c(=O)n3CC(N)=O)CO1`, -12.2%. As for `CCOC(=O)C1=CN(Cc2ccc(OC)cc2)C=C(C(=O)OCC)C1c1cccs1`, the inhibition is -0.52%. To `Cc1cc(Nc2ccc(C)c(Cl)c2)nc(N2CCOCC2)n1` belongs 12.8%. With `Cc1cc(C(=O)Nc2ccc3c(c2)OCCO3)c2ccccc2n1`, the inhibition was -3.31%. To `O=C(Nc1ccc2c(c1)OCCO2)c1ccccc1F` belongs 6.75%; to `O=C(Nc1ccc2oc(-c3ccccc3Cl)nc2c1)c1ncn[nH]1`, 6.26%. For the compound `Cc1[nH]nc(NNC(=O)c2ccccc2)c1[N+](=O)[O-]`, the inhibition was -6.74%.

For `O=C1NC(=O)N(c2ccccc2)C(=O)/C1=C\C=C\c1ccccc1`, the inhibition is -3.04%. To `O=C1NC(=O)N(c2ccccc2)C(=O)/C1=C/C=C/c1ccco1` belongs -5.19%; to `CN1C(=O)OC2(C)CCc3ccccc3C12C` (stereo unspecified), -7.1%; to `Cc1cc(NCCO)nc(-n2nc(C)cc2C)n1`, 8.23%. As for `CC(=O)c1nnn(-c2nc(N)nc(N(c3ccccc3)c3ccccc3)n2)c1C`, the figure is 3%. As for `Cc1ccccc1Nc1nc(N)nc(CCl)n1`, the figure is 77.4%; as for `Cc1cc(C)n(-c2nc(N(C)C)nc(N(C)C)n2)n1`, -2.29%. As to `CC(C)Nc1nc(NC(C)C)nc(Nn2cnnc2)n1`, the inhibition was -7.25%. As for `CNc1nc(C)nc(-n2nc(C)cc2C)n1`, the figure is 6.41%; as for `Cc1cc(C)n(-c2nc(C)nc(N)n2)n1`, -4.82%. `Cc1cc(C)n(-c2nc(Nc3ccccc3)nc(-n3nc(C)cc3C)n2)n1`: the inhibition was -2.93%. As for `CCC1CCc2c(sc(NC(=O)C3c4ccccc4Oc4ccccc43)c2C(N)=O)C1` (stereo unspecified), the figure is 5.29%; as for `O=C(NC(=S)NCC1CCCO1)c1ccc(Cl)cc1` (stereo unspecified), 2.47%. For the compound `O=C(NCc1ccccc1)c1onc(CSc2ccccc2)c1C(=O)NCC1CC1`, the inhibition is -10.4%. For the compound `CC(C)c1nnc(NC(=O)CSc2nnc(-c3ccco3)o2)s1`, the inhibition is -0.02%.

Turning to `O=C(Cn1c(=O)n(-c2ccccc2)c(=O)c2sccc21)NCc1ccccc1`, the inhibition is -8%.

Regarding `CN(C)S(=O)(=O)c1cccc(C(=O)NCC2CCCO2)c1` (stereo unspecified), the inhibition is 4.28%. In the case of `CC(=O)c1c(C)[nH]c(C(=O)NCc2cccc(Cl)c2)c1C`, the inhibition is -6.84%. As for `Cc1nnc(Sc2cc(C(=O)NCc3ccco3)c3ccccc3n2)s1`, the figure is 0.09%.

Take `Cc1cc(C)n(-c2nnc(NC(C)(C)C)nn2)n1`: the inhibition is -8.78%. As for `Cc1cc(C)n(-c2nnc(NCc3ccc(Cl)cc3)nn2)n1`, the figure is 8.99%.

`CCCCNc1nc(-c2ccccc2)nc(-n2ccnc2)n1`: the inhibition is 1.24%. As for `CC(C)Nc1nc(-c2ccccc2)nc(-n2ccnc2)n1`, the inhibition was 8.64%. Take `Cc1sc2nc(CN3CCCC3)nc(N3CCN(C(=O)c4ccco4)CC3)c2c1C`: the inhibition was -1.07%. As for `Cc1ccccc1CC1(CO)CCCN(Cc2ccc(C#CC(C)(C)O)cc2)C1` (stereo unspecified), the figure is 8.42%; as for `COc1cccc(CN2CCC(C(=O)N3CCN(c4ccccc4F)CC3)CC2)c1`, -8.97%; as for `CCOC(=O)c1cccc(NC(=O)N[C@@H](C)C(=O)OC)c1`, -9.35%. To `COc1ccc(-c2cn(-c3ccc(Br)cc3)c3[n+]2CCS3)cc1` belongs 5.88%; to `CC(=O)c1ccc(-n2cc(-c3ccc(C(C)(C)C)cc3)[n+]3c2SCCC3)cc1`, 40.7%. To `N#Cc1c(/N=C/C=C/c2ccccc2)sc2c1CCCC2` belongs -4.34%. Take `Cc1cccc(OCC2=NS(=O)(=O)c3ccccc3N2)c1`: the inhibition is -21.3%.

Consider `CCOC(=O)c1ccc(NC(=O)CSc2nnnn2CCCO)cc1`, for which the inhibition is 68.7%. In the case of `COc1ccc(NC(=O)CSc2nnnn2C)cc1`, the inhibition was -5.32%. To `Cn1nnnc1SCC(=O)Nc1ccccc1-c1ccccc1` belongs 36.5%.

Regarding `CCCCOC(=O)c1ccc(NC(=O)CSc2nncn2C)cc1`, the inhibition is 53.2%. `Cc1cc(C)nc(SCC(=O)Nc2nc(-c3ccccc3)c(-c3ccccc3)o2)n1`: the inhibition is 5.45%. As for `Cn1nnnc1SCC(=O)Nc1ccc(Oc2ccccc2)cc1`, the figure is 57.4%. Turning to `CCOC(=O)c1oc2ccc(S(=O)(=O)Nc3ccc4c(c3)n(C)c(=O)n4C)cc2c1C`, the inhibition was -1.98%. As for `O=C1CCCC2=C1C(c1ccsc1)CC(=O)N2c1ccccc1F` (stereo unspecified), the figure is -5.2%; as for `CCN(CC)CCCNC(=O)c1ccccc1C`, -9.77%.

Consider `O=C(c1ccccc1)N1CCC2(CC1)OCCO2`, for which the inhibition is -4.39%. Regarding `CCN=C1SC(C(=O)Nc2cccc(Cl)c2)CC(=O)N1CC` (stereo unspecified), the inhibition is 2.07%.

Take `O=C(c1cc2nc(-c3ccccc3)cc(-c3ccccc3)n2n1)N1CCCC1`: the inhibition was -3%.

In the case of `CN1CCN(C(=O)c2cc3nc(-c4ccccc4)cc(-c4ccccc4)n3n2)CC1`, the inhibition is 4.38%.

Regarding `CCCCn1c(=O)c(CCC(=O)OCC(=O)NC(=O)NCCC(C)C)nc2ccccc21`, the inhibition was -5.41%.
